Source: PubChem BioAssay (NCI)
Values joined by “and” are separate entries in the source; they are usually repeats but may differ in a detail not shown here. Identical values can stand only once. This is part of a sample that, as a whole, favours compounds with a hit. Of some 83,000 tested, about 20% had one in any assay.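 Interpretation: 100, growth as untreated; towards 0, rising growth inhibition; 0, no net growth; 0 to -100, cell death. Compounds scoring below 10 were considered active.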 Active and inactive are the calls of the source.

What was measured:
Assay in all cases: NCI-60 one-dose screen, 48 h (100 = growth as untreated, 0 = no growth, -100 = all killed)
Conditions in all cases: 10 µM unless noted
NCI-H23 lung = tested on: NCI-H23 lung
NCI-H226 lung = tested on: NCI-H226 lung
NCI-H322M lung = tested on: NCI-H322M lung
HOP-62 NSCLC = tested on: HOP-62 NSCLC
NCI-H460 lung = tested on: NCI-H460 lung
HOP-92 NSCLC = tested on: HOP-92 NSCLC
NCI-H522 lung = tested on: NCI-H522 lung
A549/ATCC NSCLC = tested on: A549/ATCC NSCLC
786-0 renal = tested on: 786-0 renal
COLO 205 colon = tested on: COLO 205 colon
DU-145 prostate = tested on: DU-145 prostate
K-562 leukemia = tested on: K-562 leukemia
MALME-3M melanoma = tested on: MALME-3M melanoma
MDA-MB-231 breast = tested on: MDA-MB-231 breast
RXF 393 renal = tested on: RXF 393 renal
SF-268 CNS = tested on: SF-268 CNS
SF-295 CNS = tested on: SF-295 CNS
SF-539 CNS = tested on: SF-539 CNS
UACC-257 melanoma = tested on: UACC-257 melanoma
M14 melanoma = tested on: M14 melanoma

For `O=[N+]([O-])c1ccccc1N(S(=O)(=O)c1ccccc1)S(=O)(=O)c1ccccc1`, the growth (NCI-H23 lung) was 106% (inactive) and 95.9% (inactive), the growth (NCI-H226 lung) was 113% (inactive) and 91.2% (inactive) and the growth (NCI-H322M lung) was 90% (inactive) and 95% (inactive). For the same compound, the growth (HOP-62 NSCLC) was 118% (inactive) and 119% (inactive), the growth (NCI-H460 lung) was 108% (inactive) and 114% (inactive) and the growth (HOP-92 NSCLC) was 92.8% (inactive) and 101% (inactive). For the same compound, the growth (NCI-H522 lung) was 94.7% (inactive) and 87.3% (inactive), the growth (A549/ATCC NSCLC) was 91.3% (inactive) and 80.2% (inactive) and the growth (786-0 renal) was 109% (inactive). For the same compound, the growth (COLO 205 colon) was 129% (inactive) and 117% (inactive), the growth (DU-145 prostate) was 118% (inactive) and 99.7% (inactive) and the growth (K-562 leukemia) was 93% (inactive) and 113% (inactive). The growth (MALME-3M melanoma) was 120% (inactive) and 109% (inactive), the growth (MDA-MB-231 breast) was 112% (inactive) and 96.5% (inactive) and the growth (RXF 393 renal) was 119% (inactive) and 108% (inactive). For the same compound, the growth (SF-268 CNS) was 96.3% (inactive) and 95.2% (inactive), the growth (SF-295 CNS) was 108% (inactive) and 77.6% (inactive) and the growth (SF-539 CNS) was 117% (inactive) and 104% (inactive). For the same compound, the growth (UACC-257 melanoma) was 85.7% (inactive) and 92.4% (inactive).
With `O=C(/C=C\c1ccnc2ccccc12)c1ccc([N+](=O)[O-])cc1` the growth (NCI-H23 lung) was 91.4% (inactive) and 63% (inactive), the growth (NCI-H226 lung) was 85.3% (inactive) and 68.5% (inactive) and the growth (NCI-H322M lung) was 112% (inactive) and 115% (inactive). For the same compound, the growth (HOP-62 NSCLC) was 104% (inactive) and 77.9% (inactive), the growth (NCI-H460 lung) was 99.7% (inactive) and 79.8% (inactive) and the growth (HOP-92 NSCLC) was 78% (inactive) and 58% (inactive). The growth (NCI-H522 lung) was 36.7% (inactive) and 67.7% (inactive), the growth (A549/ATCC NSCLC) was 91.5% (inactive) and 78.3% (inactive) and the growth (786-0 renal) was 88.8% (inactive) and 81.4% (inactive). The growth (COLO 205 colon) was 118% (inactive) and 105% (inactive), the growth (DU-145 prostate) was 101% (inactive) and 96% (inactive) and the growth (K-562 leukemia) was 55.1% (inactive) and 8.08% (active). The growth (MALME-3M melanoma) was 101% (inactive) and 85.5% (inactive), the growth (MDA-MB-231 breast) was 84.1% (inactive) and 93.2% (inactive) and the growth (RXF 393 renal) was 107% (inactive) and 75.7% (inactive). For the same compound, the growth (SF-268 CNS) was 105% (inactive) and 91.6% (inactive), the growth (SF-295 CNS) was 82.6% (inactive) and the growth (SF-539 CNS) was 85.2% (inactive). For the same compound, the growth (UACC-257 melanoma) was 90% (inactive) and 65.8% (inactive) and the growth (M14 melanoma) was 90.7% (inactive) and 79.5% (inactive).
With `CCN(CC)CCCC(CNc1ccnc2cc(Cl)ccc12)c1ccc(Cl)cc1` (stereo not drawn) the growth (NCI-H23 lung) was 48.9% (inactive) and 54.3% (inactive), the growth (NCI-H226 lung) was 4.19% (active) and 25.2% (inactive) and the growth (NCI-H322M lung) was -33.5% (active) and 46.5% (inactive). The growth (HOP-62 NSCLC) was 4.57% (active) and 88.8% (inactive), the growth (NCI-H460 lung) was 24.3% (inactive) and -63.6% (active) and the growth (HOP-92 NSCLC) was -51.5% (active) and -68.6% (active). The growth (NCI-H522 lung) was -49.4% (active) and -59.6% (active), the growth (A549/ATCC NSCLC) was 4.3% (active) and 61.4% (inactive) and the growth (786-0 renal) was -83.4% (active) and -97.3% (active). For the same compound, the growth (COLO 205 colon) was -61.9% (active) and -85.6% (active), the growth (DU-145 prostate) was 34.5% (inactive) and 29.6% (inactive) and the growth (K-562 leukemia) was -69% (active) and -71% (active). The growth (MALME-3M melanoma) was -91.3% (active) and -77.4% (active), the growth (MDA-MB-231 breast) was -58.2% (active) and 38.7% (inactive) and the growth (RXF 393 renal) was -64.7% (active) and 22.7% (inactive). For the same compound, the growth (SF-268 CNS) was -19.4% (active) and -34.3% (active), the growth (SF-295 CNS) was -69.7% (active) and -71.8% (active) and the growth (SF-539 CNS) was -87.6% (active) and -92.2% (active). The growth (UACC-257 melanoma) was -67.8% (active) and -86.2% (active) and the growth (M14 melanoma) was -84.7% (active) and -71.4% (active).
For `CCN(CC)CCC(CNc1c2ccc([N+](=O)[O-])cc2nc2cc(OC)c(OC)cc12)c1ccccc1` (stereo not drawn), the growth (NCI-H23 lung) was -86.4% (active) and -71.3% (active), the growth (NCI-H226 lung) was -65.3% (active) and -61.1% (active) and the growth (NCI-H322M lung) was -39.9% (active) and -76.5% (active). The growth (HOP-62 NSCLC) was -9.52% (active) and -86.4% (active), the growth (NCI-H460 lung) was 6.85% (active) and -100% (active) and the growth (HOP-92 NSCLC) was -42.2% (active). For the same compound, the growth (NCI-H522 lung) was -45% (active) and -79.4% (active), the growth (A549/ATCC NSCLC) was -6.05% (active) and -93.9% (active) and the growth (786-0 renal) was -74.2% (active) and -91.6% (active). The growth (COLO 205 colon) was -49.7% (active) and -100% (active), the growth (DU-145 prostate) was -85.2% (active) and -100% (active) and the growth (K-562 leukemia) was -18.8% (active). The growth (MALME-3M melanoma) was -80.1% (active) and -89.1% (active), the growth (MDA-MB-231 breast) was -58.4% (active) and -94.9% (active) and the growth (RXF 393 renal) was -89.8% (active). The growth (SF-268 CNS) was -48.5% (active) and -98.7% (active), the growth (SF-295 CNS) was 3.98% (active) and -90.3% (active) and the growth (SF-539 CNS) was -86.9% (active) and -100% (active). For the same compound, the growth (UACC-257 melanoma) was -41.2% (active) and -97.1% (active) and the growth (M14 melanoma) was -63.2% (active) and -97.4% (active).
`O=C(Nc1ccc(Cl)cc1)c1cc2ccccc2cc1O` was tested, and the growth (NCI-H23 lung) was 12.2% (inactive) and 4.22% (active), the growth (NCI-H226 lung) was 54.4% (inactive) and 42.1% (inactive) and the growth (NCI-H322M lung) was 17.1% (inactive) and 19.6% (inactive). For the same compound, the growth (HOP-62 NSCLC) was 63.6% (inactive) and 5.51% (active), the growth (NCI-H460 lung) was 8.06% (active) and -15.7% (active) and the growth (HOP-92 NSCLC) was -9.86% (active). The growth (NCI-H522 lung) was 26.1% (inactive) and -32.3% (active), the growth (A549/ATCC NSCLC) was 68.2% (inactive) and 26.4% (inactive) and the growth (786-0 renal) was 67.1% (inactive) and -31.9% (active). For the same compound, the growth (COLO 205 colon) was 91.4% (inactive) and 70.4% (inactive), the growth (DU-145 prostate) was 29.6% (inactive) and 10% (inactive) and the growth (K-562 leukemia) was 14.1% (inactive) and 7.46% (active). For the same compound, the growth (MALME-3M melanoma) was 29.4% (inactive) and 17% (inactive), the growth (MDA-MB-231 breast) was 52.7% (inactive) and 41.7% (inactive) and the growth (RXF 393 renal) was 53.6% (inactive) and -17% (active). The growth (SF-268 CNS) was 53.6% (inactive) and 24.9% (inactive), the growth (SF-295 CNS) was 10.2% (inactive) and 3.7% (active) and the growth (SF-539 CNS) was 22.7% (inactive) and 12.5% (inactive). The growth (UACC-257 melanoma) was 20.7% (inactive).
